Active and inactive are the calls of the source.
Experiments:
[1] = tested on: PRMT1 (protein arginine N-methyltransferase 1); assay: small molecules binding arginine methyltransferase PRMT1 – biochemical, small-molecule microarray, 635 nm fluorescence, primary screen (AID 1088); conditions: higher = more signal;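 note: binding of Prmt1 protein to compounds spotted on small-molecule microarray slides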
[2] = growth effects on S. cerevisiae YJM789 – YJM789 clinical isolate, OD600, 24 h, basal, primary screen (AID 1089); conditions: higher = more signal, called active from +8 up or from −8 down;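 note: growth of clinical yeast isolate S. cerevisiae YJM 789 seeded 1000 cells per well; test concentration not given here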
[3] = S. pombe growth modifiers, basal conditions – strain 972, OD600, 24 h, no modulator, primary screen (AID 1090);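 note: basal condition with compound alone and no growth modifier present; test concentration not given here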; conditions: S. pombe 972 growth, higher = more signal, called active from +8 up or from −8 down
[4] = budding yeast growth modifiers under rapamycin – strain BY4716, OD600, 96 h, primary screen (AID 1091); note: test concentration not given here; conditions: S. cerevisiae BY4716 + rapamycin, higher = more signal, called active from +8 up or from −8 down
[5] = target: Torsin-1A-interacting protein 2 (Homo sapiens) (UniProt Q8NFQ8); assay: small molecules binding lysate-expressed LULL1 – cell lysate, human LULL1 lysate, 635/667 nm fluorescence, primary screen (AID 1092); conditions: small-molecule microarray, hLULL1 lysate binding, 635 nm fluorescence; higher = more signal;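 note: probe is lysate of COS7 cells overexpressing human LULL1; score merges per-feature 667 nm fluorescence with signal-to-noise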
Torsin-1A-interacting protein 2 (Homo sapiens), sequence (Q8NFQ8 whole entry, looked up): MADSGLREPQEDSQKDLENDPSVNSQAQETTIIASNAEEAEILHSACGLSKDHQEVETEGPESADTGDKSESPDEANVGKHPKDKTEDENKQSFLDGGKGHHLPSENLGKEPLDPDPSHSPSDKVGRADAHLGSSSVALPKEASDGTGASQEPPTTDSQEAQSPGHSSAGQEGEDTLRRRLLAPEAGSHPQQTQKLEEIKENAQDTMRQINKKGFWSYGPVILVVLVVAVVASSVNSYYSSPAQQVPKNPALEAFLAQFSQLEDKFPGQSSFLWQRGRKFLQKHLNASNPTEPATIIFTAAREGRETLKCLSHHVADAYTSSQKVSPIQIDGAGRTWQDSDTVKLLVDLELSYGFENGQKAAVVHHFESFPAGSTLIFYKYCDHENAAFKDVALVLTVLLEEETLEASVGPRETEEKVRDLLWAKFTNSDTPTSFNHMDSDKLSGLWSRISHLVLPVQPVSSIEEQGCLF

[6] = optical density change of DRC41 E. coli – strain DRC41, OD650, 24 h, E. coli filamentation project, primary screen (AID 1093);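 note: MC1000 strain lacking acrAB efflux and sulA so SOS filamentation is blocked; test concentration not given here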; conditions: E. coli DRC41 growth, higher = more signal, called active from +8 up or from −8 down
[7] = probe aLefty2 binding to arrayed compounds – biochemical, biotinylated probe, 635/667 nm fluorescence, primary screen (AID 1094); conditions: small-molecule microarray, higher = more signal;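 note: score merges spot fluorescence near 667 nm with spot signal-to-noise ratio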
[8] = tested on: Noggin (protein binding on small-molecule microarray); assay: small molecules binding Noggin protein – biochemical, 635/667 nm fluorescence, primary screen (AID 1095); conditions: 635 nm fluorescence, higher = more signal;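 note: score merges 667 nm feature fluorescence with signal to noise over triplicate slides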
[9] = target: Neurogenic locus notch homolog protein 3 (Homo sapiens) (UniProt Q9UM47); assay: small molecules binding NOTCH3 protein – biochemical, 635/667 nm fluorescence, primary screen (AID 1096); conditions: small-molecule microarray, 635 nm fluorescence, higher = more signal
Neurogenic locus notch homolog protein 3 (Homo sapiens), sequence (Q9UM47 whole entry, looked up): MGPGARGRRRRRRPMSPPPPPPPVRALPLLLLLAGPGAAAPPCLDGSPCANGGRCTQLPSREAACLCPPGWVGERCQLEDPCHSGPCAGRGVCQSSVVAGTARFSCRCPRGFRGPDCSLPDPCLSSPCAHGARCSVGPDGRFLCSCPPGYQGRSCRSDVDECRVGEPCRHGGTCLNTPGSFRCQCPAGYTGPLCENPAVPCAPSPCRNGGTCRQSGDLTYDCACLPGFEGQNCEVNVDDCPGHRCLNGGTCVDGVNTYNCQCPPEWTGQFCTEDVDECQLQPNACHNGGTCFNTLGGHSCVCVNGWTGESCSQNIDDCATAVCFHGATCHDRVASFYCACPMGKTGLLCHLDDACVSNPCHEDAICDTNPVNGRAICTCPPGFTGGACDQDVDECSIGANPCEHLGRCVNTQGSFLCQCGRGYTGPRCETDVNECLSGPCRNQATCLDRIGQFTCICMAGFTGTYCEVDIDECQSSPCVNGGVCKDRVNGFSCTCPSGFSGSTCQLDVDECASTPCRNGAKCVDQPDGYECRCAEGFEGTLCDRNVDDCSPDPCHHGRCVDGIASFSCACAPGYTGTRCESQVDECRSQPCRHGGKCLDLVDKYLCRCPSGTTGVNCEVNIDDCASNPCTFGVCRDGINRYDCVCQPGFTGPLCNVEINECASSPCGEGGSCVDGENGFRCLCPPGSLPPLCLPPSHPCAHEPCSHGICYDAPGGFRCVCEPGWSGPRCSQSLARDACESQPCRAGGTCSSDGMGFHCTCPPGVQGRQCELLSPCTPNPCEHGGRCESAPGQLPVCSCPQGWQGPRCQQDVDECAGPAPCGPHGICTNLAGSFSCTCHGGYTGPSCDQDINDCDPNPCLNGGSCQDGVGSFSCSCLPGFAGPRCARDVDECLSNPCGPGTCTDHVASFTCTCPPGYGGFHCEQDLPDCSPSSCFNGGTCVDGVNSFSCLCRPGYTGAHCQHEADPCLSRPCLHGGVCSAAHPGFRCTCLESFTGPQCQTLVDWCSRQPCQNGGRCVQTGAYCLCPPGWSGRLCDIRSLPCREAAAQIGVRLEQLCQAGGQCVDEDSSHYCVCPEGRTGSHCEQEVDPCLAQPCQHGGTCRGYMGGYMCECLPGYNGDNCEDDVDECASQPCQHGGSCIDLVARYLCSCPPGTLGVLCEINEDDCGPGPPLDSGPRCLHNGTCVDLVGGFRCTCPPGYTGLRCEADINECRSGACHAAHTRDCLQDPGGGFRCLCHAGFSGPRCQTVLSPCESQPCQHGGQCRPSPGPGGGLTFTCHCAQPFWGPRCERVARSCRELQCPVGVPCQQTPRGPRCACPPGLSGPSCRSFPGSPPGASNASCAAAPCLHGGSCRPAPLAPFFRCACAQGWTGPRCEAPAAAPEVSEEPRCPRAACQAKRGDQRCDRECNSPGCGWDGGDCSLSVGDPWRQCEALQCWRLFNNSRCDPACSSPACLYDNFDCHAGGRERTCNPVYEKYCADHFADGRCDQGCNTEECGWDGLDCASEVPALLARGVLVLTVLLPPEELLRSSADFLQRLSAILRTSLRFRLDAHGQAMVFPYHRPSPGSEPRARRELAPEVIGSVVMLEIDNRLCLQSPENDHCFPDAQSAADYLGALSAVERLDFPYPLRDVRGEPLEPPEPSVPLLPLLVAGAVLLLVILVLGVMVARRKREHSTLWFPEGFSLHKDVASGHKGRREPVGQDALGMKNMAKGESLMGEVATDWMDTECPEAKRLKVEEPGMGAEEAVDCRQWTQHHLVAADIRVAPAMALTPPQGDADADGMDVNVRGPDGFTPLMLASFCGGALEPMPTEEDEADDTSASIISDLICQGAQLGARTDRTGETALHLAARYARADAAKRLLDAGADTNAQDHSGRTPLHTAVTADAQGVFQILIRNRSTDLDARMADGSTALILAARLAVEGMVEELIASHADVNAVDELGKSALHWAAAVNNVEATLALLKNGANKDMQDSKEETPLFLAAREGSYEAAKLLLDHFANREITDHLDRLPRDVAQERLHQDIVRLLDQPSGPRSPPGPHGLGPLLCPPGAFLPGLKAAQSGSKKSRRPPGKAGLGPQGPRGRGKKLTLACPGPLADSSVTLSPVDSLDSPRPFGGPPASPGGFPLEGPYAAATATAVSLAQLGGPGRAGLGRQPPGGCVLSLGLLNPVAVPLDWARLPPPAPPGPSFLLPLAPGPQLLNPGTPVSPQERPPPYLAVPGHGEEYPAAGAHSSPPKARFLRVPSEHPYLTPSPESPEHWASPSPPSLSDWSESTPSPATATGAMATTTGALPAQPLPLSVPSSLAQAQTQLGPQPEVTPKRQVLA

[10] = probe aEGFR binding to arrayed compounds – biochemical, biotinylated probe, 635/667 nm fluorescence, primary screen (AID 1097); conditions: small-molecule microarray, higher = more signal;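 note: probe is a biotinylated anti-EGFR antibody binding compounds printed on slides; score combines fluorescence near 667 nm and signal to noise of each spot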
[11] = tested on: Plasmodium falciparum Sir2 (PF13_0152, Sir2A); assay: Plasmodium falciparum Sir2A binding compounds – biochemical, small-molecule microarray, 635 nm fluorescence, primary screen (AID 1098); conditions: fluorescence 635 nm, higher = more signal;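 note: score merges spot fluorescence intensity with its signal-to-noise ratio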
[12] = probe aDKK1 binding to arrayed compounds – biochemical, biotinylated probe, 635/667 nm fluorescence, primary screen (AID 1099); conditions: small-molecule microarray, higher = more signal;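 note: score merges 667nm spot fluorescence with signal to noise across triplicate slides; reference of the scale not given here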
[13] = probe aCHRDL2 binding to arrayed compounds – biochemical, biotinylated probe, 635/667 nm fluorescence, primary screen (AID 1100); conditions: small-molecule microarray, higher = more signal
[14] = change in splice reporter luminescence, either direction, cell-based, HEK293, spliceosome inhibition project, primary screen (AID 1101); conditions: HEK293 splicing luciferase reporter, 24 h, higher = more signal, called active from +8 up or from −8 down;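 note: HEK293 cells carrying a splicing-competent luciferase reporter gene; test concentration not given here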
[15] = target: Fibroblast growth factor 10 (Homo sapiens) (UniProt O15520); assay: compounds binding fibroblast growth factor 10 – biochemical, small-molecule microarray, 635 nm fluorescence, primary screen (AID 1102); conditions: FGF10 binding, fluorescence 635 nm, higher = more signal
Fibroblast growth factor 10 (Homo sapiens), sequence (O15520 whole entry, looked up): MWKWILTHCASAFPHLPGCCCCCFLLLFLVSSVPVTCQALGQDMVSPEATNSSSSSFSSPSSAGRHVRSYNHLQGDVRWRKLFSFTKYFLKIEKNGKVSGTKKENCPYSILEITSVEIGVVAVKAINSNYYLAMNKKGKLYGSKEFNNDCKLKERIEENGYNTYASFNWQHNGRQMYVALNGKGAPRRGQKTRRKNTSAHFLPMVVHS

[16] = tested on: glycogen synthase kinase-3 (GSK3A per assay name; protocol says GSK3B); assay: compounds binding glycogen synthase kinase-3 – biochemical, small-molecule microarray, 635 nm fluorescence, GSK3A, primary screen (AID 1103); conditions: fluorescence 635 nm, higher = more signal; note: the record names both GSK3A and GSK3B
[17] = target: Epidermal growth factor receptor (Homo sapiens) (UniProt P00533); assay: compounds binding epidermal growth factor receptor – biochemical, small-molecule microarray, 635 nm fluorescence, primary screen (AID 1104); conditions: EGFR binding, higher = more signal;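 note: score merges 667 nm emission intensity with spot signal to noise over triplicate slides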
Epidermal growth factor receptor (Homo sapiens), sequence (P00533 whole entry, looked up): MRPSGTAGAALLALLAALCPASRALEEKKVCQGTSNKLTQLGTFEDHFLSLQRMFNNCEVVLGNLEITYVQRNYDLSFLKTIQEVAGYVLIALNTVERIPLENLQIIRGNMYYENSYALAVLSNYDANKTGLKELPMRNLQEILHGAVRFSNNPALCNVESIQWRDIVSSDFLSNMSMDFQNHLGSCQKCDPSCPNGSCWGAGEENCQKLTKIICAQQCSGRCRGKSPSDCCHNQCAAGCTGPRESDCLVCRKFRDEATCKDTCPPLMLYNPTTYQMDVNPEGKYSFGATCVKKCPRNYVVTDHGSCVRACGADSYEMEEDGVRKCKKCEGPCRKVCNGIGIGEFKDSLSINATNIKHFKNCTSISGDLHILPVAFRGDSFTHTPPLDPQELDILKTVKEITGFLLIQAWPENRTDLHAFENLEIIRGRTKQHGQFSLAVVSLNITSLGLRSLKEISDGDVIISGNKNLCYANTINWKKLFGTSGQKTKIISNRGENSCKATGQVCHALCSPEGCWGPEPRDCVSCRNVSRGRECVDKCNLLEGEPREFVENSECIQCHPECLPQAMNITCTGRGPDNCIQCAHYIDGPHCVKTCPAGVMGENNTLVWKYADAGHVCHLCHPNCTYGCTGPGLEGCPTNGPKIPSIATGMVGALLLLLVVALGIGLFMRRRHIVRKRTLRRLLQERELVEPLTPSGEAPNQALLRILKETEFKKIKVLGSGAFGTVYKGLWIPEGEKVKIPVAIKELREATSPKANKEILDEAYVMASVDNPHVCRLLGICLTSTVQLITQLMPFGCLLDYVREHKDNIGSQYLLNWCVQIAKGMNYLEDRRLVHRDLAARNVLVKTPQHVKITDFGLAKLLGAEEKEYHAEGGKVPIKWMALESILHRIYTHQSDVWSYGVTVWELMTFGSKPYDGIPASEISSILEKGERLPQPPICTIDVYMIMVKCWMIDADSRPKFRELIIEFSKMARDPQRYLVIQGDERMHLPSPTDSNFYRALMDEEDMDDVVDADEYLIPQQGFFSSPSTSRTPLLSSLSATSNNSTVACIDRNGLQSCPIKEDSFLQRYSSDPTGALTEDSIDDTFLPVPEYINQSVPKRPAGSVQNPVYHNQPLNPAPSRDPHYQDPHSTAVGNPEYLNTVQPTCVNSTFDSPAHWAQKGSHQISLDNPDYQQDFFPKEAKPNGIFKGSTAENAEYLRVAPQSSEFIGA

[18] = target: Follistatin-related protein 3 (Homo sapiens) (UniProt O95633); assay: compounds binding follistatin-related protein 3 – biochemical, small-molecule microarray, 635 nm fluorescence, primary screen (AID 1105); conditions: FSTL3 binding, higher = more signal;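 note: score merges emission near 667 nm and signal to noise per printed spot across three slides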
Follistatin-related protein 3 (Homo sapiens), sequence (O95633 whole entry, looked up): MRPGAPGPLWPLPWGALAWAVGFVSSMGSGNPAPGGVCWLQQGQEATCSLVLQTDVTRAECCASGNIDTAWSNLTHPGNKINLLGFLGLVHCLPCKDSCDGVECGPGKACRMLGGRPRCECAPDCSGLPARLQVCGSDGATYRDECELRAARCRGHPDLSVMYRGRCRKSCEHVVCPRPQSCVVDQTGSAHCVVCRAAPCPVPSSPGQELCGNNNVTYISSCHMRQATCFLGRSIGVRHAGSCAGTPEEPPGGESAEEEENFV

[19] = target: Dickkopf-related protein 1 (Homo sapiens) (UniProt O94907); assay: small molecules binding DKK1 protein – biochemical, small-molecule microarray, 635 nm fluorescence scan, primary screen (AID 1106); conditions: higher = more signal;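 note: score merges emission near 667 nm with signal to noise over three replicate slides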
Dickkopf-related protein 1 (Homo sapiens), sequence (O94907 whole entry, looked up): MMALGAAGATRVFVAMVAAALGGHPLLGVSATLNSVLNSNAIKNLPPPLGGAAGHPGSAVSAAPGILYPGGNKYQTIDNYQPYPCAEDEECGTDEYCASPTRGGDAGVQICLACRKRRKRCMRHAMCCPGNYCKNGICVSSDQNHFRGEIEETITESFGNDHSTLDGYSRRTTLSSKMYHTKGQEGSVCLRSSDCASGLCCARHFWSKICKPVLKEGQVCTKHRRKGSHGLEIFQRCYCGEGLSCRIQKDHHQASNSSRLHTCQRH

[20] = tested on: Inhibin beta A chain (activin A); assay: small molecules binding activin A – biochemical, small-molecule microarray, 635 nm fluorescence scan, primary screen (AID 1107); conditions: INHBA, higher = more signal;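 note: mouse activin A protein probed at 4.33 µg/mL on printed slides; score merges bound-protein fluorescence near 667 nm with spot signal-to-noise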

Row | SMILES | composite z-score [1] | z-score [2] | z-score [3] | z-score [4] | composite z-score [5] | z-score [6] | composite z-score [7] | composite z-score [8] | composite z-score [9] | composite z-score [10] | composite z-score [11] | composite z-score [12] | composite z-score [13] | z-score [14] | composite z-score [15] | composite z-score [16] | composite z-score [17] | composite z-score [18] | composite z-score [19] | composite z-score [20]
1 | COC(=O)[C@H](C)NC(=O)CCC1CC(OC(=O)NCc2cccc3ccccc23)CC2(CCCC(COC(=O)NCCC(C)C)O2)O1 (stereo not given in full) | 0.651 | -0.518 (inactive) | -1.07 (inactive) | -0.642 (inactive) | 1.84 | 0.384 (inactive) | -0.205 | 0.352 | 0.504 | -0.112 | 1.41 | -0.144 | -0.391 | -0.119 (inactive) | 0.481 | 0.247 | 0.374 | 0.463 | 0.188 | 0.199
2 | COc1ccc(O[C@H]2C=C[C@@H](c3ccccc3)O[C@@H]2COC(=O)NCc2cccc3ccccc23)cc1 | 0.133 | 0.68 (inactive) | 0.393 (inactive) | 1.28 (inactive) | 0.33 | -0.477 (inactive) | -0.106 | 0.0672 | -0.574 | -0.122 | -0.101 | 0.0187 | 0.173 | -0.134 (inactive) | 0.0748 | -0.131 | -0.168 | 0.1 | 0.269 | 0.763
3 | COc1ccc(COC(=O)NN=C2C[C@@H](O)[C@@H](O)[C@@H]3[C@@H]4C(=O)N(c5cccc(Oc6ccccc6)c5)C(=O)[C@@H]4CC[C@H]23)cc1 | -0.412 | 0.135 (inactive) | -0.655 (inactive) | -0.693 (inactive) | 0.717 | 1.02 (inactive) | 0.297 | -0.476 | 0.148 | -0.109 | 0.328 | 0.543 | 1.2 | -1.27 (inactive) | -0.0908 | -0.944 | -0.479 | -0.226 | -0.767 | 0.212
4 | C[C@H]1CC[C@H]2C(=O)N[C@H](Cc3ccccc3)C(=O)N2[C@@H]1c1ccccc1 | -0.0481 | 0.492 (inactive) | 0.0432 (inactive) | -0.489 (inactive) | 0.217 | 0.805 (inactive) | -0.17 | 0.413 | -0.304 | -0.0794 | -0.427 | 0.176 | -0.225 | -0.0985 (inactive) | 0.136 | -0.0595 | 0.353 | 0.185 | 0.768 | 0.595
5 | CC(CCN1CCCCc2nc(C)c(C)cc21)=NO[C@@H](C)c1cc(-c2c(C)cc(C)cc2C)no1 | 0.0804 | -1.73 (inactive) | -10.2 (active) | -0.199 (inactive) | -0.745 | 0.486 (inactive) | -0.126 | -0.0547 | -1.55 | -0.343 | 1.41 | -0.422 | 0.27 | 0.673 (inactive) | -0.488 | -1.05 | -1.51 | -1.35 | -0.0396 | 0.823
6 | CC(C)[C@@H](OCc1ccccc1)[C@H](C)C=NO[C@H](C)c1cn([C@@H]2COC[C@H]2O)nn1 | 1.55 | -1.02 (inactive) | -0.121 (inactive) | 0.0703 (inactive) | 1.28 | 1.13 (inactive) | -0.162 | 0.871 | 0.968 | -0.0111 | 0.385 | -0.492 | -0.511 | 0.0201 (inactive) | 0.457 | 1.08 | 0.556 | 0.448 | 0.0939 | -1.31
7 | CC(C)(C)N1C(=O)[C@H]2[C@H]3[C@H](O)[C@H](O)CC(=NOC[C@@H](O)COCc4ccco4)[C@@H]3CC[C@H]2C1=O | -0.424 | -0.0093 (inactive) | 0.257 (inactive) | 0.498 (inactive) | -0.238 | 0.635 (inactive) | 0.16 | 0.0106 | -0.589 | -0.141 | 0.34 | 0.774 | 0.588 | 0.369 (inactive) | 0.249 | -0.332 | -0.144 | -0.248 | -0.272 | 0.426
8 | COC(=O)[C@H](C)NC(=O)CCC1CC(OC(=O)NCc2ccc3c(c2)OCO3)CC2(CCCC(COC(=O)NCc3ccccc3)O2)O1 (stereo not given in full) | 1.23 | 0.24 (inactive) | 0.532 (inactive) | 0.274 (inactive) | 1.64 | 0.326 (inactive) | -0.157 | 0.888 | 1.09 | -0.0234 | 0.343 | -0.172 | -0.612 | -0.66 (inactive) | 0.894 | 0.821 | 0.293 | 0.832 | 0.893 | -0.0611
9 | CCCC[C@H]1CN2[C@@H](CC[C@@H](C)[C@@H]2c2ccc(Br)cc2)C(=O)O1 | 1.56 | 0.149 (inactive) | -16.5 (active) | -0.435 (inactive) | 1.28 | 0.0173 (inactive) | -0.109 | 0.444 | 0.728 | -0.0616 | 0.801 | -0.1 | -0.442 | 0.541 (inactive) | 0.28 | 0.707 | 0.457 | 0.562 | 0.296 | 0.0442
10 | CCOC(=O)[C@H](CC(C)C)NC(=O)CCC1CC(OC(=O)NCc2ccc3c(c2)OCO3)CC2(CCCC(COC(=O)NCCOC)O2)O1 (stereo not given in full) | 0.634 | 0.0162 (inactive) | 0.48 (inactive) | -0.958 (inactive) | 1.71 | -0.172 (inactive) | -0.205 | 0.474 | 0.793 | 0.0953 | 0.622 | -0.27 | -0.261 | -0.191 (inactive) | 0.495 | 0.627 | 0.184 | 0.864 | 0.336 | 0.637

Source: PubChem BioAssay
